High-throughput results: PubChem, several laboratories
DUSP1 inh: blocks human MKP-1 phosphatase activity. recombinant MKP-1, OMFP hydrolysis fluorescence. AID 374. 0.15% of 65,000 active. inhibition, %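 (compounds tested at a single concentration somewhere between 10 and 100 µM)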;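 active = inhibition above about 50%, limit read from the data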
Htt clearance: compounds clearing mutant huntingtin protein; inhibition, % at 1.5 µM; HeLa Exon1htt(103Q)mCFP, aggregate imaging; zero = plate's median compound well; AID 853; 0.42% of 47,000 active;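 active = inhibition of aggregate fluorescence above about 70%, also judged a hit by eye on the cell image, limit read from the data, passing the limit was not always enough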;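 note: cells exposed to compound for three days before fixation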
Cdc25B block: inhibitors of human Cdc25B phosphatase. recombinant Cdc25B, OMFP fluorescence Ex485/Em525. inhibition, %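 (compounds tested at 10 µM final in the well)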. 0.1% of 65,000 active. AID 368; in the data active = inhibition above about 50%
Target sequence (P30305 whole entry, looked up): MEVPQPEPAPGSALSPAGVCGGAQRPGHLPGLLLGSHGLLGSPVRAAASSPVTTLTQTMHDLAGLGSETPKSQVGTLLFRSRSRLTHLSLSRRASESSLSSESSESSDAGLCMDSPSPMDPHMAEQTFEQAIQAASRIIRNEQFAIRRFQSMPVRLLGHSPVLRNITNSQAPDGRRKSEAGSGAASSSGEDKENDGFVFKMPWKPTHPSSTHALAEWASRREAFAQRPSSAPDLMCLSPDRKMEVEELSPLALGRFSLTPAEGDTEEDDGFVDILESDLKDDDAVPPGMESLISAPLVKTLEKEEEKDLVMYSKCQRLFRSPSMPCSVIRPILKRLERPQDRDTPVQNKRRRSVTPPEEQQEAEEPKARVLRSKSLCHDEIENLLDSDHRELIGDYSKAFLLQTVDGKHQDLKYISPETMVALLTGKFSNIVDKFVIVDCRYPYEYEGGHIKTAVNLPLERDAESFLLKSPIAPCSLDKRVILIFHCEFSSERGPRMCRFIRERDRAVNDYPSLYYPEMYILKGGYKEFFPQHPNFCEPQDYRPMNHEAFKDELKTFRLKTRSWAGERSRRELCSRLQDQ
SKBR3 24h inh: SK-BR-3 proliferation inhibitors. AID 847. viability, % at 10 µM. SK-BR-3 viability, CellTiter-Glo ATP luminescence, 24 h; hits give low values. 0.47% of 41,000 active;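 active = viability at or below the median of all test compounds minus 3 SD, in both replicates if run twice, cut at about 45% in these data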
Jurkat tox 60K: reduces viability or proliferation of Jurkat cells; Jurkat E6.1 viability, ATP luminescence, 48 h; inhibition, % at 4 µM; AID 463; 1.2% of 56,000 active;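 active = inhibition above the mean inhibition of all tested compounds plus 3 SD, cut at about 28% in these data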
Numbers stand for hits; i = inactive; nt = no result given. Rows were chosen to be rich in hits. Some 1.6% of all compounds tested hit in one or more screens of this group.

SMILES	DUSP1 inh	Htt clearance	Cdc25B block	SKBR3 24h inh	Jurkat tox 60K
O=C(NC1CC1)c1cc2c(s1)-c1ccccc1OC2	i	nt	i	nt	38
COC(=O)c1[nH]c2ccc(C)cc2c1NS(=O)(=O)c1ccc(F)cc1	i	nt	i	38	i
COc1ccc(OC)c(Nc2cc(-c3ccccc3)nc(N)n2)c1	i	nt	i	nt	98
O=S(=O)(C/C(=C/CO)S(=O)(=O)c1ccccc1)c1ccccc1	i	i	i	i	98
CCOc1ccccc1NC(=O)C1=C(C)NC(=O)NC1c1cccc(OC)c1OC (stereo not drawn)	i	i	i	23	i
O=C1CCc2nc3sc4c(c3c(=O)n2N1)CCCC4	i	84	i	i	i
CCOC(=O)N1CCC(NC(=O)c2cccn3c(=O)c4cc(Br)ccc4nc23)CC1	53	nt	i	nt	nt
Cc1onc(-c2ccccc2)c1C(=O)Nc1cc(C(F)(F)F)ccc1N1CCOCC1	i	nt	i	nt	87
O=S(=O)(NC1CCCCC1)c1ccc(Cl)s1	i	i	i	i	i
O=C(N1CCCC1)N1CCN(c2ncnc3c(-c4ccc(Cl)cc4)nsc23)CC1	i	nt	i	i	i
C=CCN=C(CC)C1=C(O)CCCC1=O	i	i	i	i	i
CCN(CC)Cc1c(O)ccc2c([N+](=O)[O-])c(C)n(-c3ccc(OC)cc3)c12	nt	71	nt	nt	nt
CCOC(=O)c1ccc(NC2c3ncccc3C(=O)N2Cc2ccc(F)cc2)cc1 (stereo not drawn)	52	i	i	nt	i
O=C(Nc1ccccn1)c1ccc2ccccc2n1	i	nt	70	nt	i
COc1ccc(N(Cc2cc(=O)[nH]c3ccccc23)C(=O)c2ccco2)cc1	i	nt	i	44	i
CC1(C)Cc2c(cnn2-c2ccccc2)-c2c1c1ccccc1n2CC(O)CBr (stereo not drawn)	nt	i	nt	nt	nt
COc1cccc(N2C(=O)CC(N3CCC(C(N)=O)(N4CCCCC4)CC3)C2=O)c1 (stereo not drawn)	i	i	i	i	i
Cc1cc(C)c2nc(-c3ccccn3)cc(C(=O)Nc3cc(C)on3)c2c1	i	i	i	i	i
CCOC(=O)N1CCN(C(=O)C2CCCN(Cc3nc(-c4ccc(Cl)cc4)oc3C)C2)CC1 (stereo not drawn)	i	i	i	nt	49
COc1ccc(S(=O)(=O)n2nc(OC(=O)c3ccccc3Br)cc2N)cc1	i	nt	i	i	i
CC1CC(C)CN(c2nc3c(c(=O)[nH]c(=O)n3C)n2CCSc2nc3ccccc3o2)C1 (stereo not drawn)	i	nt	i	nt	i
Cc1ccc(C)c(-n2nnnc2Sc2nnnn2-c2ccccc2)c1	i	i	i	nt	30
O=C(CN1C(=O)C2C3C=CC(C3)C2C1=O)Nc1ccc2c(c1)OCCO2 (stereo not drawn)	i	nt	i	32	i
OC(COc1ccc(C2C=CCC2)cc1)CN1CCCCC1 (stereo not drawn)	i	nt	i	i	i
N#Cc1nc(N2CCCCC2)nc(N2CCOCC2)n1	i	nt	i	i	42
SMILES	DUSP1 inh	Htt clearance	Cdc25B block	SKBR3 24h inh	Jurkat tox 60K
COc1ccc(-n2nnc3c(SCC(=O)N4CCCc5ccccc54)ncnc32)cc1	i	nt	i	nt	i
COc1ccc(-n2nnnc2-c2cccc(OC)c2)cc1	i	nt	i	i	78
O=S(=O)(CCOc1ccccc1)c1nc2ccccc2[nH]1	i	i	i	i	i
C=CCN=C(C)C1=C(O)CCC1=O	i	77	i	i	nt
C(=C\c1ccccc1)/CSc1nnc(-c2ccccn2)n1Cc1ccco1	i	i	i	nt	86
O=C(O)c1cc2c(s1)-c1ccccc1OC2	i	nt	i	i	nt
CCOC(=O)C1CCCN(C(=O)CNC(=O)Cn2ccc3ccccc3c2=O)C1 (stereo not drawn)	i	nt	i	i	nt
COC(=O)c1[nH]c2ccc(C)cc2c1NS(=O)(=O)c1ccc(F)c(C)c1	i	i	i	i	i
O=c1cc(CSc2ccc(S(=O)(=O)N3CCCCC3)cn2)nc2sccn12	i	i	i	i	i
c1ccc(Nc2ncnc3c2oc2ccccc23)cc1	i	72	i	i	i
CC(=O)N1CN(Cc2ccccn2)Cc2c1sc1c2CCCC1	i	83	i	nt	i
N#Cc1nc(N2CCCC2)nc(N2CCCC2)n1	i	73	i	i	i
CCOC(=O)C1=C(CNCc2ccc(C)cc2)NC(=O)NC1c1ccc(OC)cc1 (stereo not drawn)	i	nt	i	i	35
Cc1ccccc1-n1c(Cn2c(=O)sc3ccccc32)nnc1SCC(=O)NCC1CCCO1 (stereo not drawn)	i	i	i	nt	i
CCOc1ccc(-c2nnn(CC(=O)NCc3ccc4c(c3)OCO4)n2)cc1	nt	76	nt	nt	nt
CCCn1c(=O)c(C(=O)Nc2nnc(C)s2)c(O)c2ccccc21	i	nt	i	nt	i
Cc1cccc(OCC(O)CN2C(C)(C)CC(O)CC2(C)C)c1C (stereo not drawn)	i	nt	i	i	i
CC(C)c1cc(C(=O)Nc2cc(Cl)ccc2O)no1	i	i	i	i	54
CC(=O)CC1OC(=O)C(Br)=C1NCc1ccccc1 (stereo not drawn)	i	i	i	i	49
CC(=O)OC1c2ccccc2C(=O)N1Cc1ccccc1 (stereo not drawn)	nt	i	nt	nt	nt
O=C(c1ccccc1-c1ccccc1)N1CCN(c2ccccn2)CC1	i	nt	i	i	84
COc1cc(OC)cc(C(=O)n2cnnc2N)c1	nt	i	nt	nt	nt
COc1cccc(NC(=O)CCS(=O)(=O)c2cccs2)c1	i	nt	i	i	i
O=C(CSc1nc2ccccc2c(=O)[nH]1)N1CCOCC1	i	nt	i	24	i
COc1ccc(C2CC(c3c(O)cc(C)oc3=O)=NCCS2)c(OC)c1 (stereo not drawn)	i	nt	i	nt	95
SMILES	DUSP1 inh	Htt clearance	Cdc25B block	SKBR3 24h inh	Jurkat tox 60K
O=S1(=O)C=C(Sc2nc3ccccc3s2)c2ccccc21	i	nt	i	22	102
O=C(CSc1nc2ccccc2c(=O)[nH]1)N1CCCCCC1	i	nt	i	nt	i
Cc1ccccc1NC(=O)COC(=O)CN1C(=O)NC(C)(C)C1=O	nt	i	nt	nt	nt
CCCc1cc(C(=O)Nc2ccc(C)cc2)no1	i	i	i	nt	i
CCOC(=O)N1CCC(NC(=O)c2ccc3nc4ccccc4c(=O)n3c2)CC1	nt	i	nt	nt	nt
Clc1ccccc1CSc1nnc(-c2ccccn2)n1Cc1ccco1	i	i	i	i	nt
CCCc1cc(C(=O)Nc2cc(Br)ccc2O)no1	i	nt	i	nt	46
CN(C)c1ccc(C2C=C(c3ccc(Cl)cc3OC(F)F)Nc3ncnn32)cc1 (stereo not drawn)	i	nt	i	i	60
Cc1cc(Oc2ccccc2)nc2ccc(O)cc12	i	nt	i	i	i
CC(C)c1cc(C(=O)Nc2cc(Br)ccc2O)no1	nt	i	nt	nt	nt
CC(C)(C)NCC(O)COc1cccc2c1C[C@H](O)[C@H](O)C2 (stereo partly drawn)	i	nt	100	i	nt
O=C(CCn1c(=O)oc2ccccc21)N(Cc1ccccc1)c1ccccn1	i	73	i	i	i
c1ccc(-c2nc(N3CCOCC3)c3ccccc3n2)nc1	i	nt	i	i	i
CC(C)N(C(=O)CSc1nnc(NC(=O)C2CCC2)s1)C(C)C	i	i	i	42	i
COC(=O)c1cc(NC2c3ncccc3C(=O)N2Cc2ccccc2)cc(C(=O)OC)c1 (stereo not drawn)	i	nt	i	nt	i
CCCS(=O)(=O)N1CCCC(C(=O)NCCCN2CCN(c3cccc(Cl)c3)CC2)C1 (stereo not drawn)	i	i	i	i	i
